Measured values from publication PMC12136788.
Where a chain is given by its changes, count along the chain named. Whole data set: some 24,000 sequences, median “enrichment r” near 0.99, cut for the highest 2% near 3.7. Many of the other results were omitted from the sample, so the highest values are more common in it than they were.

T1: UNK ZnF1-3 (human, UniProt Q9C0B0 31-174)
T1 sequence: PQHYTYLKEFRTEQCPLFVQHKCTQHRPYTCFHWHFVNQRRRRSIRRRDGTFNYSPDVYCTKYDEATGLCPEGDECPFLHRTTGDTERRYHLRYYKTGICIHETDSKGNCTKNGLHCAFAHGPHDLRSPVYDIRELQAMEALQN

B1: chr9:115598534:115598535:+_ENSG00000148158_ENST00000374232|hu_mus|motif|central (ssRNA)
RNA: GGGAGUUCUACAGUCCGACGAUCCAGCUUAUAGCCUCCGGUGACGUGCUUGACUGACUCACCCACUCUGCUCAGCAAUGCGGUCCCUUGCUUCUUGUAGGCAUUCAGGUCCUUAGCAGUGAGGAACACAUUGAAGUGUUCAUUCAACAGAGGAUUGAGCAUCA
B2: chr8:41682716:41682717:-_ENSMUSG00000039431_ENSMUST00000048898|mus_hu|motif|central (ssRNA)
RNA: GGGAGUUCUACAGUCCGACGAUCCACAUCGCUGAGCUGCCAGUAAUGAUUAGGGAGGCCCAUCCGCGUGUAUUCUUCACGGAGAUCGAUCAGCACCCAGCCUUGCUCUCUUUCUUCUUUAUCCAGCAUGGGGUUGAAUGAAAACAACAGAGGAUUGAGCAUCA
B3: 34871406_34871526_3634_3pUTR_ENSMUSG00000037503_ENSMUST00000047534|mouse|control|control (ssRNA)
RNA: GGGAGUUCUACAGUCCGACGAUCAUGGUGGUGGGUUUGCUUCUCCAGAGUCAAGGAGCUUACAGUUUCCAAUACUCCACAACUCUAAACUGCAAGCAGCAGCAGCCGAGGAAGGAAGGCCCCUAGCCUCAGGGACGGCAGCAGCAACAGAGGAUUGAGCAUCA
B4: chr2:181041410:181041411:-_ENSMUSG00000027581_ENSMUST00000103045|mus_hu|FALSE|FALSE (ssRNA)
RNA: GGGAGUUCUACAGUCCGACGAUCAGCAUGAAGCUGGGGGCGGGGGUGGGGGAGGAGGAACAAAAGUUGCAUCUAGACAGAGGUGAACGAAACAAAACCAAAACCCGAACGUGUUCUGUCGCAGGAUGGGCGCCGCCCGUCCCGCAACAGAGGAUUGAGCAUCA
B5: 91351710_91351830_385_5pUTR_ENSMUSG00000055013_ENSMUST00000027521|mouse|control|control (ssRNA)
RNA: GGGAGUUCUACAGUCCGACGAUCAAGAAAAAGAAAAAGAAAAAGAAAAGAACGCUGAGGAUGAAGCAGUAGAGGGGCUCAGUUCAUAGCAGGGACCAGCGUCCCGGGUCAGCGGGCCGUCCGGGAAGACCGCGGCGCCAUGGACAACAGAGGAUUGAGCAUCA
B6: chr15:100311029:100311030:-_ENSMUSG00000044636_ENSMUST00000061457|mus_mus|motif|central (ssRNA)
RNA: GGGAGUUCUACAGUCCGACGAUCGCCUGGUCUACAUAGCAAGUCCCAGGCCAGCCAGGGCUGUUUAGCAACACACUGCCGGAAAAAAAAAAAAGAAAAAAGAAAAGAAAAGAAAAGAAAAGAAAAGAAAAGAAAAGAAAAGAACAACAGAGGAUUGAGCAUCA
B7: chr12:86311719:86311720:-_ENSMUSG00000042350_ENSMUST00000043169|mus_hu|FALSE|FALSE (ssRNA)
RNA: GGGAGUUCUACAGUCCGACGAUCGACUGCCAAAGGACGCCCCAGGAUCCCGAGCCGGGGGUUGCAGCGCGACGAAGUUCCACCUCCGCUGUCCUGGGAAGGGGCGGCAGCACUCAGCAGAAGACGGGCUCCCCACUCUCCCACCAACAGAGGAUUGAGCAUCA
B8: chr15:100311029:100311030:-_ENSMUSG00000044636_ENSMUST00000061457|mus_mus|FALSE|FALSE (ssRNA)
RNA: B6 RNA with G80U, G81A
B9: chr4:140556289:140556290:+_ENSMUSG00000036622_ENSMUST00000037055|mus_mus|mus_mus_mus_hu_False|8_78 (ssRNA)
RNA: GGGAGUUCUACAGUCCGACGAUCGAUGGAGCUCACCAGGCCCCCUUUUGCCGUGCAGAACCCUGUCCGGGUCACCACUGCCAGGACGUGCGGUCCCACAUAGGCCCGGGCCUGCAAGAUGAGGGUCCCACAGAAGAGUGUGUGCAACAGAGGAUUGAGCAUCA
B10: chr3:38349274:38349275:-_ENSMUSG00000044864_ENSMUST00000156038|mus_mus|FALSE|FALSE (ssRNA)
RNA: GGGAGUUCUACAGUCCGACGAUCAAAUGACCAAGUACAGCAAGCAGGCUGGCUACAGCACCCUGGUCAGCCUGGUCCUCGCCAGAAGCUGUUUUUGUUCUACUUUAAAUCAGUUAAUAAUAAAAACAAAACAAAAGGGAAAAACAACAGAGGAUUGAGCAUCA
B11: chr4:155540527:155540528:-_ENSMUSG00000041936_ENSMUST00000154494|mus_hu|FALSE|FALSE (ssRNA)
RNA: GGGAGUUCUACAGUCCGACGAUCGCCUGGACGGAAGGGAGGCCGGGCCAGCAGUCCCUCCGGCCAACACUCAGGCAAGAAAAUCAUAUCAAAAAGCAACAAGUUUACAAAAAUAGAAAAUAAUUACAGCGGGCGCGGGGCUCUCAACAGAGGAUUGAGCAUCA
B12: chr7:23239867:23239868:+_ENSG00000136243_ENST00000258742|hu_hu|FALSE|FALSE (ssRNA)
RNA: GGGAGUUCUACAGUCCGACGAUCCCCAAAACCAGCAGGGCUUCCAGAAGAGGCAGCAGCAAAUCCAGAGUUUGUUUUAAAACUAAAGUUCUGAGCAUUAUCACUGCUGCUGUUAUUGACUGGAAAGCCUGGCGACAUAAAUGUCAACAGAGGAUUGAGCAUCA
B13: chr18:64617603:64617604:-_ENSMUSG00000024588_ENSMUST00000025484|mus_mus|FALSE|FALSE (ssRNA)
RNA: GGGAGUUCUACAGUCCGACGAUCGCGGGAGGCACACUGGAAGCCAGUUUGGCCUACAUAGGGCAAGCGAGAAAUAAGAUAAAAUAAGAUAAAACACAGGCAAGAGAGAAAUCACAGUUUGUGCCCAGACAAACGUGGCUUCUGCAACAGAGGAUUGAGCAUCA
B14: chr2:104430758:104430759:+_ENSMUSG00000027176_ENSMUST00000028599|mus_mus|motif|central (ssRNA)
RNA: GGGAGUUCUACAGUCCGACGAUCGGGACUACAACGUACGCACCAGCCGGCAAAGGGAAGCUAGAAAAGGAAAAUUAAACGGAAGGCAAACCCCACCAAAACCAGGAACACUACCCCUGUCCCUCAGAGCCAAAGCCGCCGCCACAACAGAGGAUUGAGCAUCA
B15: chr9:108469239:108469240:-_ENSMUSG00000070283_ENSMUST00000074208|mus_hu|FALSE|FALSE (ssRNA)
RNA: GGGAGUUCUACAGUCCGACGAUCGGGAAGCUCAACGGGCGGACAGCGCAGCGAGGGUCGCGCUCGGUACAAGCUACGUAGCGCGAGAGCGGUGGCCAUGGCUGACCAACGCGCGGCGAAGUCGUCACCGGCGCCGUUAGUCCCCAACAGAGGAUUGAGCAUCA

Each binder was assayed against T1, UNK ZnF1-3 (assay: nsRBNS (natural sequence RNA bind-n-seq); RBNS binding buffer (assumed for nsRBNS): 25 mM Tris pH 7.5, 150 mM KCl, 3 mM MgCl2, 0.01% Triton X-100, 500 ug/ml BSA, 20 U/ml SUPERase-In, 4 C; UNK is unkempt and MSI1 is Musashi-1; names of the RNAs are library labels; protein concentration not given here; high values mean tight binding).

| Binder | binding signal |
| --- | --- |
| B1 | 0.691 enrichment R |
| B2 | 1.07 enrichment R |
| B3 | 1.48 enrichment R |
| B4 | 3.3 enrichment R |
| B5 | 4.11 enrichment R |
| B6 | 4.43 enrichment R |
| B7 | 1.33 enrichment R |
| B8 | 4.34 enrichment R |
| B9 | 1.02 enrichment R |
| B10 | 0.882 enrichment R |
| B11 | 4.13 enrichment R |
| B12 | 0.668 enrichment R |
| B13 | 3.43 enrichment R |
| B14 | 2.17 enrichment R |
| B15 | 0.446 enrichment R |
